Screening results: PubChem BioAssay, National Center for Advancing Translational Sciences (NCATS)
The list is not random: actives were taken first. Their share in the collection is about 17%.
DT40 TDP1 no CPT – qHTS for Inhibitors of human tyrosyl-DNA phosphodiesterase 1 (TDP1): qHTS in cells in absence of CPT; DT40 Tdp1-/- hTDP1 cells, no CPT, ATP luminescence, 48 h; Potency, µM (series often up to 46.2 µM), for the others: top-dose activity change, negative = growth inhibition, usual class: inhibitors; actives 15% (n = 420,000); AID 686978, 2013; further: on the % scale 0 is the no-effect control and ±100 the full control effect; nearly all actives have a fitted effect of over 55% in size
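Growth of hTDP1-complemented DT40 Tdp1-knockout cells is measured by ATP luminescence after at least 48 hr compound exposure at 37 °C, with DMSO substituting for the 20 nM CPT used in the parallel screen.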
HepG2 tox – HepG2 cytotoxicity, counter-screen for TGF-b inhibitors; HepG2 CAGA-GFP viability, ATP luminescence, 18 h; Potency, µM (highest dose often 46.1 µM), inactives show top-dose activity change, negative = cytotoxicity, actives largely listed as cytotoxic; actives 0.76% (n = 410,000)
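CellTiter-Glo luminescence gave cytotoxicity after 18 hours at 37 degrees C. The cells were HepG2 CAGA-GFP in 1% FBS DMEM, stimulated with 500 pg/mL TGF-beta after compound addition. %Activity was normalised to no-cell wells (complete cell-killing) and DMSO (no toxicity), and curves were fitted and classified.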
DT40 TDP1 CPT – growth inhibition of DT40 Tdp1-/-;hTDP1 cells with camptothecin (screen for TDP1 inhibitors). AID 686979. actives 12% (n = 420,000). Potency, µM (highest dose often 46.2 µM), inactives show top-dose activity change, negative = growth inhibition, hits mostly inhibitors. chicken DT40 Tdp1-/-;hTDP1 cells + 20 nM CPT, ATP luminescence, 48 h; further: on the % scale 0 is the no-effect control and ±100 the full control effect; nearly all actives have a fitted effect of over 55% in size
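Chicken DT40 Tdp1-/- cells complemented with human TDP1, 400 cells/well, exposed to compounds plus 20 nM camptothecin for at least 48 h at 37 C; viability read as ATP content by CellTiter-Glo luminescence.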
ATXN viability – viability counter-screen for ATXN expression inhibitors; Potency, µM (series often up to 56.7 µM), most hits filed as cytotoxic; S2 cells (HEK-293 line with an ATXN2-luciferase reporter) viability, CellTiter-Fluor protease fluorescence, 24 h; AID 651635; actives 0.49% (n = 400,000); further: nearly all actives have a fitted effect of over 40% in size
TGFb inhibitor – inhibitors of TGF-b signaling | HepG2 CAGA-GFP TGF-b/SMAD3 reporter, GFP fluorescence, 18 h; TGF-beta stimulated, 500 pg/mL final | Potency, µM (doses to about 46.1 µM), without a hit: at the highest dose activity, negative = inhibition, most hits filed as inhibitors | actives 1.2% (n = 410,000); further: on the % scale 0 is the no-effect control and ±100 the full control effect; nearly all actives have a fitted effect of over 65% in size
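Per well, imaged GFP fluorescence of HEPG2 CAGA-GFP cells gives the signal; cells get compound, then TGF-beta (500 pg/mL final), 18 h at 37 degrees C; %Activity versus -TGF-beta and +DMSO controls.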
ATXN2 expr inh – ATXN2 expression inhibition; HEK-293 ATXN2-luciferase reporter, luminescence, 24 h; Potency, µM (doses to about 57 µM), for the others: top-dose activity change, negative = inhibition, hits mostly inhibitors; actives 0.72% (n = 360,000); further: on the % scale 0 is the no-effect control and ±100 the full control effect; nearly all actives have a fitted effect of over 55% in size
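qHTS (up to 57 uM final) was run with 24 h compound exposure of reporter cells at 37 °C. Each well was multiplexed: SteadyGlo luminescence measured ATXN2-luciferase expression after a fluorogenic Gly-Phe-AFC viability readout (25 uM final).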
Numbers without * were called inactive; i = inactive; ? = inconclusive; · = not tested or not shown; [ ] = remark or other dose. The call rests on the fitted dose curve; in most records, active means well fitted curve in the direction sought with a large enough effect; inconclusive means small, poorly fitted or top-dose-only effect, or another doubt; inactive means no such curve, though single readings can be large; an effect the other way counts as inactive or inconclusive. Potency means the concentration at half of the fitted maximal effect.

SMILES | DT40 TDP1 no CPT | HepG2 tox | DT40 TDP1 CPT | ATXN viability | TGFb inhibitor | ATXN2 expr inh
Cc1ccccc1NC(=O)CSc1nccn1C | · | -7% | · | i | -5% | 8%
CC1(C)Cc2nc(NC3CCCCC3)c(C#N)cc2CO1 | 23µM* | -2% | ? | i | 0% | -26%
O=C(c1cc(COc2ccc3ncccc3c2)on1)N1CCC(O)CC1 | 8.2µM* | -5% | 16µM* | i | 1% | -23%[11.3 µM]
Cc1cccc2c1-c1sc(C(=O)NCCCN3CCN(c4ccccc4F)CC3)cc1CO2 | 6.5µM* | -43% | ? | i | 4% | -37%
O=c1[nH]nc(Sc2ncc([N+](=O)[O-])s2)n1-c1ccc2c(c1)OCCO2 | · | · | · | · | · | 12µM*
COc1ccccc1NC(=O)CSc1ncc2c(n1)-c1cc(Cl)ccc1N(Cc1ccccc1)S2(=O)=O | ? | -5% | ? | i | -1% | 2%
COc1cccc(CNc2nc(NCC3CC3)nc3ccsc23)c1OC | 15µM* | -47% | 9.2µM* | 16µM* | ? | 0%
Cn1c(=O)c(Nc2ccc(Cl)cc2)c2c3c(cccc31)C(=O)c1ccccc1-2 | 18µM* | -19% | ? | · | 71% | -25%
CCN(CC)c1ccc(S(=O)(=O)N2CCOCC2)cc1NC(=O)CSc1nncn1C | -7% | -43% | -27% | i | -20% | 11%
COc1cc(C(=O)Nc2ccc(Cl)c([N+](=O)[O-])c2)cc(OC)c1OC | -20% | -21% | -4% | i | 3% | -19%
CCOc1ccc(N2CC(NC(=O)c3ccc4c(c3)OCO4)CC2=O)cc1 (configuration not stated) | -10% | 3% | -14% | · | -11% | ·
O=C(Nc1nc2cccc(-c3ccc(CN4CCS(=O)(=O)CC4)cc3)n2n1)C1CC1 | · | · | · | · | · | 292%
CSc1ccc(CCNC(=O)Cn2ncn3c(cc4ccccc43)c2=O)cc1 | -12% | -3% | -19% | · | 0% | ·
Nc1nc(Sc2c([N+](=O)[O-])cc(C(F)(F)F)cc2[N+](=O)[O-])n[nH]1 | 21µM* | -117% | 7.3µM* | i | ? | -6%
CCc1ccc(NC(=O)CCCOc2cc(=O)n(C)c3ccccc23)cc1 | ? | -36% | ? | i | 0% | 0%
Cc1nc2ccc(C(=O)N(C)Cc3ccco3)cn2c1N(C)CC1CCCCC1 | 13µM* | -34% | 18µM* | ? | ? | ?
COc1cc(C(=O)N2CC(=O)Nc3ccccc32)cc(OC)c1OC | 8.2µM* | 4% | 8.2µM* | i | -14% | ·
O=C(OCc1c(-c2ccccc2)ncc2ccccc12)c1ccccc1C(F)(F)F | ? | -38% | 1µM* | i | ? | 5%
Cc1nc(SCC(=O)NC(C)c2ccccc2)c2oc3ccccc3c2n1 (configuration not stated) | 21µM* | -3% | 16µM* | i | 8% | -16%
CCOc1ccc(C(=O)Nc2ccc(C(=O)OCc3cc(=O)n4c(C)csc4n3)cc2)cc1 | 16µM* | -16% | ? | · | 22µM* | ·
CN(C)c1ccc(/C=C/c2ccc3c4ccccc4ccc3[n+]2-c2ccccc2)cc1 | 0.16µM* | -57% | 0.21µM* | · | ? | 1.1µM*
Cc1cccn2c(=O)c(C(=O)NCCc3ccc(S(N)(=O)=O)cc3)c(O)nc12 | -3% | 3% | -12% | i | -9% | -1%
CCc1cc(C(=O)N/N=C/c2ccc(O)cc2)c2ccccc2n1 | 8.2µM* | 0% | -27% | i | 1% | 10%
Cc1cccc(Cn2nnc3c2C(=O)c2ccccc2C3=O)c1 | 4.6µM* | -58% | 9.2µM* | · | 3.2µM* | ·
COc1ccc(C(=O)CN2C(=O)COc3ccccc32)cc1 | -22% | 2% | -16% | i | -5% | 3%
SMILES | DT40 TDP1 no CPT | HepG2 tox | DT40 TDP1 CPT | ATXN viability | TGFb inhibitor | ATXN2 expr inh
CC(OC(=O)[C@@H](NC(=O)OCc1ccccc1)C(C)C)C(=O)Nc1ccc(N2CCOCC2)cc1 (some centres not stated) | ? | 9% | 21µM* | i | 13% | 1%
O=C(Cn1c2ncccc2c(=O)n1-c1ccccc1)Nc1ccc(F)c(F)c1 | -14% | 2% | -11% | i | 17% | 6%
Cc1[nH]c2c(Br)cccc2c1[C@H]1[C@@H](CC#N)C1(C)C | ? | -17% | 16µM* | i | ? | -13%
Cc1cc(/C=N/O)c(C)n1-c1cccc(Cl)c1 | ? | -2% | -22% | i | -26% | -26%
CN(Cc1cnn(C)c1)S(=O)(=O)c1cccc([N+](=O)[O-])c1 | -8% | -2% | 0% | i | 5% | 19%
COc1ccccc1-c1csc(C(O)c2cccc(Cl)c2)n1 (configuration not stated) | ? | -49% | 21µM* | i | ? | 7%
COc1ccccc1NCCC(=O)OCC(=O)Nc1ccccc1F | -18% | 4% | -13% | i | 8% | -18%
O=S(=O)(c1ccccc1Br)N1CCN(c2nc(-c3cccs3)nc3ccccc23)CC1 | ? | 5% | ? | · | -1% | ·
Cc1nc(N2CCN(S(=O)(=O)c3ccccc3C#N)CC2)c2c(-c3cccs3)csc2n1 | 21µM* | -54% | ? | i | ? | ·
CCC(=O)N[C@@H]1C=C[C@@H](CC(=O)NCc2ccccc2F)O[C@@H]1CO | -1% | · | 6% | · | · | ·
Clc1ccccc1-c1nc(-c2ccccc2)n[nH]1 | ? | -56% | ? | i | 0% | 76%
COc1ccc(Nc2nc(-c3ccccc3F)nc3ccccc23)cc1OC | 15µM* | -12% | 15µM* | i | 2% | 5%
CCOC(=O)[C@H]1[C@H]2COc3ccc(Br)cc3[C@@H]2N2C(=O)CN(Cc3ccco3)C(=O)[C@@]12C | ? | 8% | ? | i | -9% | 10%
S=c1[nH]nc(SCc2ccccc2)c2[nH]cnc12 | 4.6µM* | -12% | ? | i | -4% | 29%
Cn1c(=O)c2[nH]c(N=NNc3ccccc3F)nc2n(C)c1=O | 4% | -133% | -5% | i | 0% | 2%
